# Results from ChEMBL document CHEMBL3988442, “University of Dundee, Small-Polar-MMV Screening Library” (2021).
# Biological target: AMP-activated protein kinase, AMPK (Homo sapiens) (UniProt P54646+O43741+P54619+Q9UGJ0+Q9Y478+Q13131+Q9UGI9)
# Test: AMP-dependent Kinase enzyme assay. An in vitro enzyme assay that detects ADP turnover that is directly proportional to AMPK activity. This uses naive AMPK that is activated during the assay with MK-8722
# Format: functional
# Design: scale not given: direction of the effect not stated beside the values
# Settings: 30 µM
row,SMILES,Percent Effect
1,CC(Oc1ccc2c(c1)OCO2)C(=O)N1CCC(N2CCOCC2)CC1 (stereo unspecified),-2.63%
2,CCN(Cc1cn(CC2CCNCC2)nn1)CC1CCCO1 (stereo unspecified),4.72%
3,CCCc1ccc(CN2CCC3(CC2)CNC(=O)C3)o1,18.2%
4,Cc1cc(C)n(C2CCN(C(=O)c3cn4ccsc4n3)C2)n1 (stereo unspecified),-11.9%
5,O=S(=O)(NCCCn1cncn1)c1ccc2c(c1)OCCO2,8.28%
6,COc1ccc(Cl)cc1C(=O)NCc1cnn(C)c1C,7.53%
7,Cc1nsc(N2CCCN(C(=O)CCc3ccsc3)CC2)n1,-4.46%
8,CCOC(=O)C1(O)CCN(C(=O)Nc2cccc(F)c2)CC1,-1.01%
9,COc1c(C)cnc(CN2CCCC2c2noc(C3CC3)n2)c1C (stereo unspecified),-14.3%
10,CCCNC(=O)c1cnc2n1CCCC2,0.00547%
11,O=C(Cn1cccn1)N1CCC(c2nnc(-c3ccsc3)o2)CC1,14%
12,CCCN1CCC(CC(=O)NCc2cc(O)ncn2)CC1,-4.63%
13,O=C(c1coc(-c2ccccc2)n1)N1CCS(=O)(=O)CC1,0.626%
14,CCCN1CCC(N(C)C(=O)c2cc(C)nc3cc(F)ccc23)CC1,-6.76%
15,COc1ccc(CN(C)C(=O)CN2CC(n3cccn3)C2)cc1F,-4.28%
16,Cc1ccccc1OCCn1cnc2oc(C)c(C(=O)O)c2c1=O,14.5%
17,Cc1ccc(CCCC(=O)N2CC(=O)Nc3cccnc32)s1,2.25%
18,COC(=O)NCC(=O)NC1(C)CCc2ccccc2C1 (stereo unspecified),12.8%
19,COc1cccc(CC2CCCN2Cc2nccn2C)c1 (stereo unspecified),-2.19%
20,COc1ccccc1CNC(=O)C(C)N1CC(n2nc(C)cc2C)C1 (stereo unspecified),3.14%
21,O=C(CN1CC(c2nc(-c3ccco3)no2)C1)NCc1ccc(F)cc1,1.74%
